Experimental data published in PubChem BioAssay AID504444 (National Center for Advancing Translational Sciences (NCATS), 2011).
The whole screen tested about 360,000 compounds, of which about 7,500 (2.1%) were called active. Roughly 20% stayed inconclusive and do not appear here. Calls follow the shape of the dose curve; as a rule, active = well fitted inhibition curve with a large enough effect; inconclusive = small, poorly fitted or top-dose-only effect, or effect the other way; inactive = flat fitted curve, though single readings scatter. The entries come from a sample that favours actives as a whole. Entries that show only a call come without a potency.

Test: Nrf2 qHTS screen for inhibitors; also: nearly all actives have a fitted effect of over 60% in size
Settings: A549 ARE-Fluc reporter, luciferase luminescence, 18-24 h; series mostly up to 46 µM
In short: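 A549 ARE_Fluc cells, 5000/well, 5% FBS OPTI-MEM; compounds in dose-response, 18-24 h at 37 °C/5% CO2; CellTiter-Fluor viability read (Ex 405/Em 525), then BugLite luciferase luminescence = Nrf2 activity.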
Potency is read from the fitted curve at half-maximal effect.

| Structure (SMILES) | Potency |
| --- | --- |
| CCOc1ccc(NC(=O)CCC(=O)N2CC(C)Oc3ccc(C)cc32)cc1 (stereo not drawn) | inactive |
| CCOC(=O)c1ccccc1NC(=O)CSc1nc2c(sc(=S)n2CC)c(=O)[nH]1 | inactive |
| COc1ccccc1N(CCOc1ccccc1)S(=O)(=O)c1ccccc1 | inactive |
| CCOC(=O)c1c(C)n(S(=O)(=O)c2ccc(C)cc2C)c2ccc(NS(=O)(=O)c3ccc(C)cc3C)cc12 | inactive |
| COc1ccc(/C=N/NS(=O)(=O)c2ccc(NC(C)=O)cc2)cc1 | inactive |
| Cc1oc2c(c1C(=O)N1CCOCC1)C(=O)c1ccccc1C2=O | 16.4 µM (active) |
| CCCCNC(=O)CSc1nc2ccc(NC(=O)CSc3nnc(COc4ccccc4C)n3C)cc2s1 | inactive |
| O=c1c([N+](=O)[O-])cccn1Cc1ccc(F)cc1Cl | 25.9 µM (active) |
| O=C(c1ccc2c(c1)OCCO2)C1CCN(S(=O)(=O)c2cccc(F)c2)CC1 | 14.6 µM (active) |
| CCN1/C(=C/c2ccc3ccc(C)cc3[n+]2CC)Sc2ccccc21 | 13 µM (active) |
| CC(Nc1ccc([N+](=O)[O-])cc1[N+](=O)[O-])c1ccccc1 (stereo not drawn) | inactive |
| CC(C)[C@@H](C(=O)OCC(=O)c1ccc2c(c1)NC(=O)CO2)N1C(=O)c2ccccc2C1=O | inactive |
| Cc1cc(NC(=O)COC(=O)COc2ccc(Cl)cc2C)c([N+](=O)[O-])cc1C | inactive |
| O=C(C1CCCN(S(=O)(=O)c2cccc3nonc23)C1)N1CCN(c2ccccc2F)CC1 (stereo not drawn) | inactive |
| O=C(C(c1ccccc1)c1ccccc1)N1CCN(CC(O)COc2ccccc2)CC1 (stereo not drawn) | inactive |
| Cc1ccc(-c2cc(C(F)(F)F)c(C#N)c(SCC(=O)Nc3ccccc3)n2)cc1 | inactive |
| CCOc1ccc(NC(=O)c2ccc(NC(=O)COC(=O)c3ccc(NC(=O)CC#N)cc3)cc2)cc1 | inactive |
| COC(=O)COc1ccc(S(=O)(=O)Nc2ccc(NC(C)=O)cc2)cc1 | inactive |
| Cc1c(C(=O)N2CCCC2)oc2c1-c1nn(CC(=O)NCc3ccc(OC(C)C)cc3)cc1CC2 | 20.6 µM (active) |
| COc1cccc(CNC(=O)CN2C(=O)NC(Cc3ccccc3)(c3ccccc3)C2=O)c1 (stereo not drawn) | inactive |
| COc1cccc(CC(=NO)c2cccc(OC)c2)c1 | inactive |

| Structure (SMILES) | Potency |
| --- | --- |
| COc1ccc(C2=NC3(CCCCC3)N(CC(=O)Nc3ccc(C(C)C)cc3)C2=O)cc1 | inactive |
| CC1CCCN(C(=O)Cn2c(=O)oc3cc(S(=O)(=O)N4CCCCC4C)ccc32)C1 (stereo not drawn) | inactive |
| Cc1nc(N2CCN(c3ccccn3)CC2)c2c(C)c(C(=O)Nc3ccc(F)c(Cl)c3)sc2n1 | 16.4 µM (active) |
| CC(=NNC(=O)c1ccncc1)c1ccc(Cl)c(Cl)c1 | inactive |
| O=C(Nc1ccc(N2CCOCC2)cc1)c1cccc(S(=O)(=O)N2CCOCC2)c1 | inactive |
| COc1ccccc1C(=O)c1ccccc1C(=O)c1ccccc1 | inactive |
| COc1ccc(CC(=O)NC(C)CCc2ccccc2)cc1 (stereo not drawn) | inactive |
| O=C1CC(c2nnc(Cc3ccc(Cl)cc3)o2)CN1c1ccccc1 (stereo not drawn) | inactive |
| CC(C)(CNC(=O)c1ccc(Cl)c(S(=O)(=O)N2CCc3ccccc3C2)c1)N1CCOCC1 | 13 µM (active) |
| Cc1noc(C)c1NC(=O)Nc1ccc2c(c1)C(=O)N([C@H](C)CO)C[C@H](C)[C@@H](CN(C)C(=O)Nc1ccc(C(F)(F)F)cc1)O2 | inactive |
| COC(=O)CN(C(=S)Nc1ccc(Cl)cc1)C1CC(=O)N(c2ccc(OC)cc2)C1=O (stereo not drawn) | inactive |
| CC(OC(=O)c1cc2ccccc2[nH]1)C(=O)N(C)c1ccccc1 (stereo not drawn) | inactive |
| Cc1nc2ccn(Cc3cccnc3)c(=O)c2cc1C(=O)N1CCN(c2ccccc2F)CC1 | inactive |
| Cc1c(Cl)cccc1NC(=O)Cn1cc(C(=O)c2cccs2)c2ccccc21 | 6.51 µM (active) |
| Cc1ccccc1OCc1ccc(-c2nc(C#N)c(N3CCCCC3)o2)o1 | inactive |
| Cn1c(=O)n(C)c2cc(NS(=O)(=O)c3ccc(F)cc3)ccc21 | inactive |
| Cn1c(=O)c2c(nc(NCCc3ccccc3)n2Cc2ccccc2)n(C)c1=O | 14.6 µM (active) |
| Cc1ccc(C)c(N2CCN(C(=O)Cn3ncc4c(=O)oc5ccc(C)cc5c43)CC2)c1 | inactive |
| O=C1C=C(c2ccnc3cc(Cl)ccc23)C[C@@H](c2ccc3c(c2)OCO3)C1 | 9.2 µM (active) |
| O=C(CSc1nc2ccccc2c(=O)n1CCCO)N1CCc2ccccc21 | inactive |
| CC(C)c1ccc(-c2noc(C3CCCN(S(C)(=O)=O)C3)n2)cc1 (stereo not drawn) | inactive |

| Structure (SMILES) | Potency |
| --- | --- |
| CC1C=CCC2C(=O)N(c3cccc(C(=O)N4CCCCCC4)c3)C(=O)C12 (stereo not drawn) | inactive |
| O=C(NCc1ccc2c(c1)OCO2)c1cc([N+](=O)[O-])ccc1N1CCOCC1 | inactive |
| CCN(CC)S(=O)(=O)c1cc(C(=O)Nc2cc(S(=O)(=O)N3CCOCC3)ccc2N2CCCC2)ccc1F | inactive |
| CN(C)C(=O)c1coc2nc3ccccc3nc12 | inactive |
| O=C(NCC12CC3CC(CC(C3)C1)C2)c1cc2nc(-c3ccccc3)cc(C(F)(F)F)n2n1 | inactive |
| O=C(c1c(F)cccc1F)N1CCN(S(=O)(=O)c2ccc3c(c2)OCCO3)CC1 | inactive |
| CCc1cc2c(NC(Cc3ccccc3)C(=O)O)ncnc2s1 (stereo not drawn) | inactive |
| CCOC(=O)c1c(-c2ccccc2)oc2ccc(OCC(N)=O)cc12 | inactive |
| COc1cccc(-n2cc(C(=O)NCc3cccc(Cl)c3)c3ccccc3c2=O)c1 | inactive |
| Cc1ccc(C)c(N2CCN(C(=O)C3CCC(CNS(=O)(=O)c4cccs4)CC3)CC2)c1 (stereo not drawn) | 18.4 µM (active) |
| C[C@H](O)[C@@H]1C(=O)N2CCc3ccc(N4CCOCC4)cc3[C@@H]2C[C@@H]1N(C)C(=O)C(C)(C)C | inactive |
| CCOc1ccc(C2C(C(=O)Nc3ccc(Cl)cc3)=C(C)Nc3nc(C(F)(F)F)nn32)cc1 (stereo not drawn) | inactive |
| CC(=O)c1cccc(NC(=O)c2cc(C)nn2-c2ccccc2)c1 | inactive |
| COc1ccc(N=C2C=CC(=O)O2)cc1 | inactive |
| Cc1ccccc1NC(=O)c1ccccc1NS(=O)(=O)c1cccc2cccnc12 | inactive |
| CCOc1cc(C(=O)N(Cc2ccccc2)c2ccc(C)cc2)ccc1OCC(=O)N1CCOCC1 | inactive |
| COc1ccc(N2CCN(C(=O)CCSCc3ccccc3F)CC2)cc1 | inactive |
| O=C(CCn1c(=O)[nH]c2ccccc2c1=O)NCCCN1CCN(c2cccc(Cl)c2)CC1 | inactive |
| CC(=O)c1cccc(Nc2ccc3cc(S(=O)(=O)N4CCC(C)CC4)ccc3n2)c1 | 20.6 µM (active) |
| CCOc1ccc(NC(=O)c2c(NC(=O)Cc3ccccc3)sc3c2CCC(C)C3)cc1 (stereo not drawn) | inactive |
| CCN(CC)c1nc(C#N)nc(OC)n1 | inactive |
